From PubChem BioAssay
An excerpt weighted towards active compounds, which were near 4.7% of everything screened.
TRHR PAM: qHTS for Small Molecule Agonists and Allosteric Enhancers of Human TRH Receptor: Primary Screen for Enhancers; enhancement, % at 2 µM; TRHR cells, fluo-8 calcium fluorescence, EC20 TRH enhancement; AID 493056, 2011; Thyrotropin-releasing hormone receptor (Homo sapiens), P34981; hit rate 0.66% among 360,000; in the data active = enhancement above about 30%
Target sequence (P34981 whole entry, looked up): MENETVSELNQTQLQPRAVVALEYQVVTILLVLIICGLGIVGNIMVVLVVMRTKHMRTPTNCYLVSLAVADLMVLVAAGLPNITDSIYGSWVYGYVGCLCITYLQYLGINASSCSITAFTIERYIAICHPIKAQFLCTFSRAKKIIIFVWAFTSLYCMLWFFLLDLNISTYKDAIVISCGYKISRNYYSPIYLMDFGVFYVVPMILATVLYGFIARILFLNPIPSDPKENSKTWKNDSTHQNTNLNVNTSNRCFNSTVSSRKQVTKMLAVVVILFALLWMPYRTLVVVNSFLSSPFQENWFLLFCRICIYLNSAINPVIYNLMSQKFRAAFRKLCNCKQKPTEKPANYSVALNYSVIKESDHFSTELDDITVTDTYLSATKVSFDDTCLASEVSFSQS
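TRHR-expressing cells loaded with fluo-8 calcium dye were read kinetically (ex 480/em 530) during compound addition, then stimulated with an EC20 of TRH (10 nM final). Enhancement of the Gq-mediated intracellular calcium response was scored.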
D1 agonist: Allosteric Agonists of the Human D1 Dopamine Receptor: qHTS; D(1A) dopamine receptor (Homo sapiens), P21728; HEK293 T-REx D1 cells, calcium flux, agonist mode; activation, % at 2 µM; hit rate 1% among 360,000; AID 504660, 2011
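Tetracycline-induced HEK293 TREx D1 cells, force-coupled to calcium signalling, were dye-loaded with a no-wash calcium kit. Compound was pin-added after a 10 s baseline. Fluorescence was read kinetically at 1 cycle/s for 180 s, with calcium rises flagged as agonism.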
D1 PAM: Potentiators of Human D1 Dopamine Receptor: qHTS; potentiation, % at 10 µM; hit rate 0.036% among 360,000; D(1A) dopamine receptor (Homo sapiens), P21728; AID 504651, 2011; HEK293 TREx D1 cells, calcium flux, dopamine EC20 potentiation; in the data active = potentiation above about 30%
TRHR ag: qHTS for Small Molecule Agonists and Allosteric Enhancers of Human TRH Receptor: Primary Screen for Agonists | hit rate 0.18% among 360,000 | AID 493084, 2011 | activation, % at 2 µM | TRHR cells, calcium flux fluo-8, FDSS agonist mode
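TRHR-expressing cells, plated overnight in medium with 10% serum, were loaded with fluo-8 calcium dye at room temperature. After a 10 s baseline, library compound was pin-added and calcium release was recorded kinetically (ex 480/em 530) as agonist response.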
D1 antagonist: Antagonist of Human D 1 Dopamine Receptor: qHTS; hit rate 3.2% among 360,000; HEK293 TREx D1 cells, calcium flux, dopamine EC80; active compounds read low; activity change, negative = inhibition, % at 10 µM; AID 504652, 2011; in the data active = activity change below about -30%
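Tetracycline-induced HEK293 T-REx cells with force-coupled D1 receptor were loaded with a no-wash calcium dye. Compound was added after a 10 s baseline and read kinetically for 180 s; EC80 dopamine was then added and calcium flux followed another 180 s.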
Hits are given with their value; – = inactive; · = no result shown; ! = repeats disagree. Rule as the data show it, unless noted: active = activation above about 30%; inactive = the rest.

SMILES	TRHR PAM	D1 agonist	D1 PAM	TRHR ag	D1 antagonist
CCOc1ccc(/C=N/NC(=O)c2cc(-c3cccn3C)n[nH]2)cc1	–	–	–	–	–
O=C1c2cccc3cccc(c23)C(=O)N1c1ccc(O)cc1	–	–	–	–	–
CCN1C(=O)/C(=C/C=C2\N(CC)c3cc(S(=O)(=O)N(C)C)ccc3N2c2ccccc2)SC1=S	–	83	–	–	–
COc1ccc(Br)cc1CNC(=O)CCCn1c(=O)c2cccn2c2ccccc21	–	–	–	–	–
Cc1nn(C)c(Oc2cccc(Cl)c2)c1C#N	–	–	–	–	–
CCN(CC)c1ccc(S(=O)(=O)Nc2cc(Cl)ccc2Cl)cc1NC(=S)NC(=O)C1CCCC1	–	–	–	–	-32
CSc1nc2sc3c(c2c(=O)n1C)CCCC3	–	–	–	–	–
Cc1cc(C)cc(Oc2nc3c(C)cccn3c(=O)c2/C=C(\C#N)c2nc3ccccc3s2)c1	53.9	–	–	–	–
CCOc1ccc(NC(=O)c2cc3cc(C)ccc3n2C)cc1	–	–	–	–	-56.5
COc1ccc(NC(=O)Nc2cccc(C(F)(F)F)c2)cn1	–	–	–	–	-30
O=C(Nc1ccc(F)cc1F)C1CCN(S(=O)(=O)c2ccc3[nH]c(=O)ccc3c2)CC1	–	–	–	–	–
Nn1c(SCC(=O)Nc2ccc3c(c2)OCCO3)nnc1-c1cccnc1	–	–	–	–	-37.4
COCCCNC(=O)Cn1ncc2c(=O)oc3ccccc3c21	–	–	–	–	-30
COc1ccc(N2CCN(CCCNC(=O)c3ccc4nc(CCc5ccccc5)oc4c3)CC2)cc1	–	34.7	–	–	-30.5
CCN(CC)S(=O)(=O)c1cccc(NC(=O)c2ccc(SC)cc2OC)c1	–	–	–	–	–
O=C(N/N=C/c1cccs1)c1ccc(NC(=O)c2ccccc2Cl)cc1	–	–	–	–	-53
COCCNC(=O)/C(C#N)=C/c1cc(C)n(-c2ccc(C)cc2)c1C	–	–	–	–	-63.5
COc1cc(OC)c(CNC2CCCCCC2)cc1Br	–	61.9	–	–	–
CN1CCN(c2ncnc3c2cnn3-c2ccc(Cl)cc2)CC1	–	–	–	–	-54
Cc1ccc(CCNC(=O)CCn2c(=O)c3cccn3c3ccc(F)cc32)cc1	–	–	–	–	–
Cc1cc(C=C(C#N)C#N)c(C)n1-c1ccccc1	–	–	–	–	–
CCOC(=O)c1ccccc1NC(=O)CSc1nc(=O)[nH]c2c1CCCC2	–	–	–	–	·
S=c1[nH]c(-c2ccccc2)cn1/N=C/c1cccc2ccccc12	34	–	–	–	–
CCCCC(=O)Nc1ccc(C(=O)NCCc2ccccc2)cc1	–	–	–	–	–
O=C(NC(=S)Nc1nc(-c2ccccc2)cs1)c1cccnc1	–	–	–	–	–
SMILES	TRHR PAM	D1 agonist	D1 PAM	TRHR ag	D1 antagonist
Cn1nc(C(F)(F)F)c(-c2ccc(F)cc2)c1NC(=O)c1ccco1	–	–	–	–	–
CC(CNC(=O)Cn1ccc2cc(S(=O)(=O)N3CCCCC3)ccc21)c1ccccc1 (centres undefined)	–	–	–	–	–
CCOc1ccc(NC(=O)CCc2c(C)nc3cc(-c4ccccc4OC)nn3c2C)cc1	–	–	–	–	–
COc1ccc(S(=O)(=O)NCc2cccs2)cc1	–	–	–	–	-32
COc1cccc(-c2ccc(NC(=O)C3CCCN(Cc4cnc(C)n4C)C3)cc2)c1 (centres undefined)	–	–	–	–	–
CCC(=O)N1c2ccccc2C(C)(c2ccccc2)CC1(C)C (centres undefined)	–	–	–	–	–
O=C(OCCOc1cccc(Cl)c1)c1ccc(F)c(S(=O)(=O)N2CCOCC2)c1	–	–	–	–	–
Cn1c(C(=O)NCc2ccccc2F)cc2oc3ccccc3c21	–	–	–	–	-56.9
CC1CCN(S(=O)(=O)c2ccc3c(c2)NC(=O)CS3)CC1	–	–	–	–	–
O=C(Nc1cccc(Cl)c1)c1cc(N=Nc2ccc([N+](=O)[O-])cc2Cl)ccc1O	–	–	–	–	-54
c1ccc(-c2noc(CSc3nnc(Cc4cccs4)n3-c3ccccc3)n2)cc1	40	–	–	–	–
CN(C)c1ccc(NC(=O)Nc2ccc3snnc3c2)cc1	–	–	–	–	-48
O=C(O)c1ccc2c(c1)C(=O)N([C@H](Cc1ccc(C(F)(F)F)cc1)C(=O)O)C2=O	–	–	–	–	-48
CCCCOc1cccc(C(=O)N(Cc2sccc2C)C2CCS(=O)(=O)C2)c1 (centres undefined)	–	–	–	–	–
Cc1ccc2ncc(C(=O)NC(C)c3ccccc3)c(=O)n2c1 (centres undefined)	–	–	–	–	-33.7
C=Cc1cc(F)c(S(=O)(=O)N2CCN(S(=O)(=O)c3ccc4c(c3)OCCO4)CC2)cc1F	–	–	–	–	–
Cc1ccc(O)c(NC(=O)c2ccc(Br)c(S(=O)(=O)N3CCCCC3)c2)c1	–	–	–	–	-58
O=C(COc1ccc(Cl)cc1)N1CCN(c2ccc([N+](=O)[O-])c(N3CCCCC3)c2)CC1	–	–	–	–	-31.1
Cc1cc(C2CC(=O)Nc3ccccc3S2)c(C)s1 (centres undefined)	–	–	–	–	–
CCOC(=O)c1ccc2c(c1)[nH]c(=S)n2CC	–	–	–	–	–
COCCNC(=O)/C(C#N)=c1\s/c(=C\c2ccccc2OC(F)F)c(=O)n1Cc1ccccc1	–	–	–	103.2	–
COc1ccc(NC(=O)CC(C)n2ccnc2)cc1 (centres undefined)	–	–	–	–	–
CCCCCCN1CC(O)=C(c2ccccc2)C1=N	–	–	–	–	–
S=C(NCc1ccco1)N1CCN(c2ccccc2Cl)CC1	–	–	–	–	-33
O=C(COC(=O)c1ccc(O)cc1O)Nc1cccc2ccccc12	35	–	–	–	–
